Assay outcomes as filed in PubChem.
Hits are enriched below; roughly 2.7% of the tested compounds scored in any of these assays.
F508del corr: correctors of CFTR F508del function in bronchial epithelial cells; 350,000 compounds, 0.36% hits; CFBE cells, YFP halide quenching; stimulated with forskolin plus potentiator P3; % fluorescence drop versus neutral controls; AID 720511; activity (quench increase), % at 7.58 µM;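 active means mean added fluorescence quench of at least 8% versus neutral control, with both replicates also reaching 8%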;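 further: cells transiently co-express mutant CFTR-F508del with the halide-sensitive YFP; corrector assay measuring rescue of mutant channel to the surface after 24 h compound exposure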
MPTP inh: permeability transition pore inhibition; AID 602449; inhibition, % at 10 µM; 360,000 compounds, 1.4% hits; isolated mouse mitochondria, Ca2+ swelling absorbance, 30 min;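 active means inhibition of 50% or more, scaled per plate between neutral and stimulator controls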
SKN-1 inh: blocks SKN-1 activity in C. elegans. C. elegans VP596 Pgst-4::GFP/RFP ratio, acrylamide-induced, 24 h. inhibition, % at 21.8 µM. 360,000 compounds, 0.49% hits;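 active means interference check ratio from 0.5 to 1.5 plus GFP to RFP signal ratio inhibition reaching or exceeding a fixed threshold, cut at about 30% in these data, passing the limit was not always enough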
ATG4B inh: inhibitors of human ATG4B cysteine protease. 340,000 compounds, 0.51% hits. AID 504462. Q9Y4P1. inhibition, % at 8.33 µM. ATG4B cleavage of LC3-PLA2, NBD-HPC fluorescence, 1 h; in the data active means inhibition above about 40%
CendR NRP1 mod: modulators of CendR peptide binding to human neuropilin-1 | FAM-RPARPAR peptide binding to NRP-1, fluorescence polarization | O14786 | AID 602438 | inhibition, % at 25 µM | 360,000 compounds, 0.85% hits;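 active means inhibition or corrected inhibition above about 18%, plus a signal ratio from 0.5 to 1.5, limit read from the data, passing the limit was not always enough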
Target sequence (O14786 whole entry, looked up): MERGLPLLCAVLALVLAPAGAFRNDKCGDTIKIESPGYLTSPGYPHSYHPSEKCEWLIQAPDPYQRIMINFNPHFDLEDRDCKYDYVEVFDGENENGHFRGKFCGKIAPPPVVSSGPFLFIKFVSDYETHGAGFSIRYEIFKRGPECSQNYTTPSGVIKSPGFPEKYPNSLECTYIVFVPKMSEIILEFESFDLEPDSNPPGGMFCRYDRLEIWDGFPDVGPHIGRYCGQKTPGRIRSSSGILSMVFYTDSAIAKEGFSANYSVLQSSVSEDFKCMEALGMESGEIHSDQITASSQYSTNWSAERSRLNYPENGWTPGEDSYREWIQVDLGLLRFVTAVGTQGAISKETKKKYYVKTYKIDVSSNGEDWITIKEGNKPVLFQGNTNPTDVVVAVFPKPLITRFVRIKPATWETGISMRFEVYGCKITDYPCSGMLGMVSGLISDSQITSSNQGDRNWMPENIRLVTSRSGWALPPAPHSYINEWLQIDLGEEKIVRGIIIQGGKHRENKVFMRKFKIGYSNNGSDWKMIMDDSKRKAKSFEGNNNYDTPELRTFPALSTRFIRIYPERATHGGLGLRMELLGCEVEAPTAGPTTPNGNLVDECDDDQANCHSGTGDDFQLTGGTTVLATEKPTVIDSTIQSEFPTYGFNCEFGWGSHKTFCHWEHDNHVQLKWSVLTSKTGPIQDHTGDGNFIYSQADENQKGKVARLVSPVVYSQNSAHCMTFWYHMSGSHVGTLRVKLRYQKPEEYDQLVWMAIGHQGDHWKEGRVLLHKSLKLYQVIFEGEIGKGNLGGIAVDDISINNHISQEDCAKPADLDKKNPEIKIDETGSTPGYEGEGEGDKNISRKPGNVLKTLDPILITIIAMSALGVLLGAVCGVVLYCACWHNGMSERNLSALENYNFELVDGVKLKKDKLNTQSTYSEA
Large screens that a line does not name were inactive; ! = not active in a repeat.

O=c1[nH][nH]c2c(N=Cc3ccccc3O)ccc(F)c12	SKN-1 inh 42 (no result: F508del corr)
CN1C(=O)N(c2cccc3ccccc23)C(n2cncn2)C1(C)C (stereo not drawn)	none (no result: F508del corr)
Cc1ccc(C)c(C2NC(=O)c3ccccc3N2)c1 (stereo not drawn)	F508del corr 8.8
C[C@H](CO)N1C[C@H](C)[C@H](CN(C)Cc2ccc(F)cc2)OCc2ccccc2-c2c(n(C)c3ccccc23)C1=O	none (no result: MPTP inh, SKN-1 inh, ATG4B inh, CendR NRP1 mod)
COc1ccc(F)cc1C1=CC(=O)C[C@H](c2ccc3c(c2)OCO3)C1	CendR NRP1 mod 25
N#C/C(=C(/O)COc1ccccc1)c1nnc2n1CCCCC2	none
CCc1ccccc1NC(=O)NNC(=O)c1ccc2ccccc2c1O	none
COC(=O)CN1C(=S)N(c2ccc(OC)cc2)C(=O)/C1=C/c1ccc(N2CCOCC2)cc1	SKN-1 inh 37 (no result: F508del corr)
Cc1ccc(Oc2nnc(-c3ccc(C)cc3)c3ccccc23)cc1	CendR NRP1 mod 29 (no result: F508del corr)
Cc1cccc(C(=O)NNC(=O)c2ccccc2)c1	none (no result: F508del corr)
O=C(O)CC(C(=O)O)N1C(=O)/C(=C/c2ccc(-c3nc4ccccc4s3)o2)SC1=S (stereo not drawn)	ATG4B inh 67.5 (no result: F508del corr)
CCOC(=O)/C=C/COc1ccccc1[N+](=O)[O-]	CendR NRP1 mod 28.4
Cc1cc(C)c(C(=O)NC2CCCc3c2cnn3-c2cccc(C)c2C)o1 (stereo not drawn)	F508del corr 8.4
C[C@@H]1CN([C@@H](C)CO)C(=O)c2cc(NC(=O)CCC(F)(F)F)ccc2O[C@H]1CN(C)Cc1ccc(-c2ccccc2)cc1	none (no result: MPTP inh, SKN-1 inh, ATG4B inh, CendR NRP1 mod)
CC1CN(c2nc3c(c(=O)[nH]c(=O)n3C)n2Cc2ccccc2F)CC(C)O1 (stereo not drawn)	none (no result: F508del corr)
Cc1ccc(-c2[nH]ncc2/C=C(\C#N)C(=O)NC2CCCCC2)cc1	SKN-1 inh 58.6 (no result: F508del corr)
CCOC(=O)N1CCC(C(=O)Nc2ccc(OCC)cc2)CC1	F508del corr 9.8
O=c1oc2cc(Oc3ccc(C(F)(F)F)cc3[N+](=O)[O-])ccc2c2c1CCC2	none
Cc1c(-n2c(CN3C(=O)c4ccccc4C3=O)nc3ccccc3c2=O)c(=O)n(-c2ccccc2)n1C	SKN-1 inh 40, CendR NRP1 mod 26 (no result: F508del corr)
CC(=O)O[C@H]1C(=O)[C@]2(C)[C@H]([C@H](OC(=O)c3ccccc3)[C@]3(O)C[C@H](OC(=O)[C@H](O)[C@@H](NC(=O)c4ccccc4)c4ccccc4)C(C)=C1C3(C)C)[C@]1(OC(C)=O)CO[C@@H]1C[C@@H]2O	F508del corr 10
CN1CCN(C(=O)/C=C/c2cccc(Cl)c2)CC1	CendR NRP1 mod 25
O=C(C[C@@H]1C[C@@H]2c3cc(NS(=O)(=O)c4ccc(F)cc4)ccc3O[C@@H]2[C@H](CO)O1)N1CCOCC1	none (no result: MPTP inh, SKN-1 inh, ATG4B inh, CendR NRP1 mod)
N/C(=N\OC(=O)c1ccccc1Cl)c1ccc(Cl)cc1	none (no result: F508del corr)
Cc1ccc(-c2ccc([C@@H]3[C@H](CO)N4CCCCN(C(=O)c5ccc(F)cc5)C[C@@H]34)cc2)cc1	none (no result: MPTP inh, SKN-1 inh, ATG4B inh, CendR NRP1 mod)
CC(=O)O[C@H]1C(=O)[C@@]2(C)C([C@H](OC(=O)c3ccccc3)[C@]3(O)C[C@H](OC(=O)[C@H](O)[C@@H](NC(=O)c4ccccc4)c4ccccc4)C(C)=C1C3(C)C)[C@]1(OC(C)=O)CO[C@@H]1C[C@H]2O (stereo partly drawn)	F508del corr 18
COC(=O)/C=C1\S/C(=N\N=C\CC(=O)OC)NC1=O	SKN-1 inh 36.5
COc1ccc(NC(=O)N(C)C[C@@H]2Oc3ccc(NC(=O)Nc4ccccc4)cc3C(=O)N([C@@H](C)CO)C[C@@H]2C)cc1	none (no result: MPTP inh, SKN-1 inh, ATG4B inh, CendR NRP1 mod)
CN(C(=O)COc1ccccc1)c1nnc(C23CC4CC(CC(C4)C2)C3)s1	CendR NRP1 mod 19
Cc1ccc2nccc(C(=O)N3CCCC(Nc4ccc(F)cc4)C3)c2c1 (stereo not drawn)	CendR NRP1 mod 22
CCCCN(C(=O)c1cc(S(=O)(=O)N2CCCCC2)ccc1Cl)c1c(N)n(CC(C)C)c(=O)[nH]c1=O	F508del corr 10
c1cc2c(nn1)CCc1nonc1-2	SKN-1 inh 44 (no result: F508del corr)
CCN1C(=O)/C(=C\N(C(C)=O)c2ccccc2)OC1=S	none (no result: F508del corr)
Cc1ccc(C)c(-n2c(SCC(=O)NC(C(=O)O)C(C)C)nnc2-c2cccc(Cl)c2)c1 (stereo not drawn)	CendR NRP1 mod 25.6
O=c1c(N=Nc2ccc(O)cc2)c(-c2ccccc2)[nH]n1-c1ccc([N+](=O)[O-])cc1	none
CC(C)CC(=O)n1sc(NC(=O)c2ccccc2)nc1=O	none
COc1cccc(/C=C2/Sc3ccc(C(=O)NCCCN4CCCC4)cc3NC2=O)c1	none
Cc1ccc(NC(=S)NNC(=O)C2CC2c2ccc(C)cc2)cc1 (stereo not drawn)	SKN-1 inh 40 (no result: F508del corr)
Cc1ccc2c(c1)c1nnc(SCC(=O)N3CCCc4ccccc43)nc1n2CC(=O)O	CendR NRP1 mod 24
CCOc1ccc(NC(=O)C2CCCN(S(=O)(=O)c3c(C)nn(C)c3C)C2)cc1 (stereo not drawn)	SKN-1 inh 34.0
Cc1cccc(N2CCN(S(=O)(=O)c3cc(-c4cc(C)no4)ccc3C)CC2C)c1 (stereo not drawn)	F508del corr 11
CC(C)COC(=O)NCCCOC(=O)Nc1ccccc1	none (no result: F508del corr)
COc1ccc(C(=O)N2CCC(C)(C(=O)NS(=O)(=O)C3CC3)C2)c(OC)c1 (stereo not drawn)	none (no result: ATG4B inh)
FC(F)Oc1ccc(C2N=C(c3ccccc3)NO2)cc1 (stereo not drawn)	SKN-1 inh 34
O=C(NCC[C@H]1CC[C@H](NC(=O)Nc2cc(F)ccc2F)[C@@H](CO)O1)Nc1ccc(F)cc1	none (no result: MPTP inh, SKN-1 inh, ATG4B inh, CendR NRP1 mod)
CC(C)(C)C(=O)COc1ccccc1[N+](=O)[O-]	none
COc1cc(F)c(C2=CC(=O)C[C@H](c3ccc4c(c3)OCO4)C2)cc1F	none
Nn1c(=S)[nH]c2sc3c(c2c1=O)CCCC3	SKN-1 inh 36 (no result: F508del corr)
Cc1cc(NC(=O)CSc2nc(CCC3CCCC3)nc3ccccc23)no1	none (no result: F508del corr)
O=C(Cc1ccccn1)NCC[C@@H]1CC[C@@H](NS(=O)(=O)c2ccccc2)[C@H](CO)O1	none (no result: MPTP inh, SKN-1 inh, ATG4B inh, CendR NRP1 mod)
COc1cccc(/C(O)=C2/C(=O)C(=O)N(CCN(C)C)C2c2ccc(Br)cc2)c1 (stereo not drawn)	CendR NRP1 mod 20 (no result: F508del corr)
CC(=O)Nc1ccc(-c2ccnc3c2CC(C(=O)Nc2cccnc2)O3)cc1 (stereo not drawn)	CendR NRP1 mod 27 (no result: ATG4B inh)
COc1ccc2nc(C)cc(SCC(=O)N/N=C/c3ccc(O)c(O)c3)c2c1	none
COc1cccc2c1cc1c(=O)n(CC(=O)N3CCCC3)nc(C)n12	none
CCCCCc1c(C)nc(SCC(=O)O)[nH]c1=O	none (no result: F508del corr)
CC(=O)C[C@H](O)CC(=O)[C@H]1OC(=O)[C@H](C)C/C=C\Cc2ccccc21	CendR NRP1 mod 25
Cc1ccc(S(=O)(=O)N(C)C[C@H]2Oc3ncc(-c4ccccc4)cc3C(=O)N([C@H](C)CO)C[C@@H]2C)cc1	none (no result: MPTP inh, SKN-1 inh, ATG4B inh, CendR NRP1 mod)
Cc1cc(=O)n2nc(N3CCCC(C(=O)N4CCOCC4)C3)sc2n1 (stereo not drawn)	CendR NRP1 mod 44 (no result: F508del corr)
Cc1nc2ccc(NC(=O)[C@H](C)N3C(=O)C4CC=CCC4C3=O)cc2s1 (stereo partly drawn)	CendR NRP1 mod 19
